The test system of assay [1] is Plasmodium falciparum Sir2 (PF13_0152, Sir2A). Briefly: Plasmodium falciparum Sir2A binding compounds – biochemical, small-molecule microarray, 635 nm fluorescence, primary screen (AID 1098).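 Also: score merges spot fluorescence intensity with its signal-to-noise ratio.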 The conditions noted are these: fluorescence 635 nm, higher = more signal.
Assay [2] is described as follows: probe aDKK1 binding to arrayed compounds – biochemical, biotinylated probe, 635/667 nm fluorescence, primary screen (AID 1099).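 Also: score merges 667nm spot fluorescence with signal to noise across triplicate slides.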 The conditions noted are these: small-molecule microarray, higher = more signal.
Assay [3] in a line: probe aCHRDL2 binding to arrayed compounds – biochemical, biotinylated probe, 635/667 nm fluorescence, primary screen (AID 1100). The conditions noted are these: small-molecule microarray, higher = more signal.
Assay [4] in a line: change in splice reporter luminescence, either direction, cell-based, HEK293, spliceosome inhibition project, primary screen (AID 1101).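 Also: HEK293 cells carrying a splicing-competent luciferase reporter gene; test concentration not given here.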 The following applies: HEK293 splicing luciferase reporter, 24 h, higher = more signal, called active from +8 up or from −8 down. A general note: A reporter such as luciferase makes a cellular process visible.
For assay [5], the target named is Fibroblast growth factor 10 (Homo sapiens) (UniProt O15520). Briefly: compounds binding fibroblast growth factor 10 – biochemical, small-molecule microarray, 635 nm fluorescence, primary screen (AID 1102). The following applies: FGF10 binding, fluorescence 635 nm, higher = more signal.
Assay [6] relates to glycogen synthase kinase-3 (GSK3A per assay name; protocol says GSK3B). As to the kind of experiment: compounds binding glycogen synthase kinase-3 – biochemical, small-molecule microarray, 635 nm fluorescence, GSK3A, primary screen (AID 1103). Also: the record names both GSK3A and GSK3B. The conditions noted are these: fluorescence 635 nm, higher = more signal.
Assay [7] concerns the target Epidermal growth factor receptor (Homo sapiens) (UniProt P00533). Briefly: compounds binding epidermal growth factor receptor – biochemical, small-molecule microarray, 635 nm fluorescence, primary screen (AID 1104).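 Also: score merges 667 nm emission intensity with spot signal to noise over triplicate slides.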 The following applies: EGFR binding, higher = more signal.
In assay [8] the target is Follistatin-related protein 3 (Homo sapiens) (UniProt O95633). As to the kind of experiment: compounds binding follistatin-related protein 3 – biochemical, small-molecule microarray, 635 nm fluorescence, primary screen (AID 1105).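 Also: score merges emission near 667 nm and signal to noise per printed spot across three slides.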 The conditions noted are these: FSTL3 binding, higher = more signal.
Assay [9] deals with Dickkopf-related protein 1 (Homo sapiens) (UniProt O94907). As to the kind of experiment: small molecules binding DKK1 protein – biochemical, small-molecule microarray, 635 nm fluorescence scan, primary screen (AID 1106).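 Also: score merges emission near 667 nm with signal to noise over three replicate slides.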 The following applies: higher = more signal.
Assay [10] relates to Inhibin beta A chain (activin A). Briefly: small molecules binding activin A – biochemical, small-molecule microarray, 635 nm fluorescence scan, primary screen (AID 1107).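 Also: mouse activin A protein probed at 4.33 µg/mL on printed slides; score merges bound-protein fluorescence near 667 nm with spot signal-to-noise.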 The following applies: INHBA, higher = more signal.
Assay [11] concerns Human papillomavirus type 1a protein E7 (residues 44-93). Briefly: small molecules binding HPV E7 44-93 – biochemical, small-molecule microarray, residues 44-93, 635 nm fluorescence, primary screen (AID 1108).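 Also: E7 fragment applied at 1 µg/mL in TBST for 1 h at 4 C; score combines spot fluorescence with its signal to noise ratio.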 The conditions noted are these: fluorescence 635 nm, higher = more signal.
Assay [12] in a line: hepatitis C replication reporter changes, two-sided – Huh7 cells, luciferase reporter, HCV replication inhibitor project, primary screen (AID 1109).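 Also: huh7 hepatoma cells harbouring a luciferase neomycin HCV replicon reporter; luciferase luminescence as measure of HCV replicon replication; test concentration not given here.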 The following applies: Huh7 HCV replicon luciferase reporter, 48 h; higher = more signal.
Assay [13] concerns the target Left-right determination factor 2 (Homo sapiens) (UniProt O00292). As to the kind of experiment: small molecules binding LEFTY2 protein – biochemical, small-molecule microarray, 635 nm fluorescence scan, primary screen (AID 1110). The following applies: higher = more signal.
In assay [14] the target is Calmodulin-1 (Homo sapiens) (UniProt P0DP23). Briefly: small molecules binding calmodulin-1 with EGTA – biochemical, small-molecule microarray, Cy5-labelled CALM1, profiling panel (AID 1111).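 Also: labelled calmodulin applied in Tris saline Tween buffer holding calcium plus EGTA and DTT.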 The following applies: Cy5-CALM1 binding fluorescence, higher = more signal.
The target is the same in assay [15]. As to the kind of experiment: small molecules binding Ca-loaded calmodulin-1 – biochemical, small-molecule microarray, Cy5-labelled CALM1, plus calcium, artefact control for SMM control-protein annotation, profiling panel (AID 1112).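 Also: score merges spot fluorescence with signal to noise from triplicate slides.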 The following applies: Cy5-CALM1 binding fluorescence, higher = more signal.
Assay [16] is described as follows: probe aWnt5a binding to arrayed compounds – biochemical, biotinylated probe, 635/667 nm fluorescence, primary screen (AID 1113).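 Also: score merges 667 nm fluorescence intensity with signal-to-noise per printed feature.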 The following applies: small-molecule microarray, higher = more signal.
Assay [17] can be described thus: probe aShh binding to arrayed compounds – biochemical, biotinylated probe, 635/667 nm fluorescence, primary screen (AID 1114).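 Also: probe is biotin-labelled aShh protein from a stem cell growth factor screen; measures binding of labelled protein to compounds printed on the slide; score merges feature fluorescence at 667 nm with signal-to-noise.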 The following applies: small-molecule microarray, higher = more signal.
The nature of assay [18]: probe aNog binding to arrayed compounds – biochemical, biotinylated probe, 635/667 nm fluorescence, primary screen (AID 1115).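 Also: probe is biotinylated aNog protein used at 0.15 µg/mL for 1 h at 4 C; z-score combines 667 nm fluorescence of each spot with its signal to noise.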 The following applies: small-molecule microarray, higher = more signal.
Assay [19] deals with Torsin-1A-interacting protein 1 (Homo sapiens) (UniProt Q5JTV8). As to the kind of experiment: compound microarray binding of lysate hLAP1 – cell lysate, small-molecule microarray, COS7 lysate, 635/667 nm fluorescence, primary screen (AID 1116). The conditions noted are these: 635 nm fluorescence, higher = more signal.
In assay [20] the target is Alpha-bungarotoxin (Bungarus multicinctus) (UniProt P60615). As to the kind of experiment: compounds binding labelled alpha-BTX control protein – biochemical, small-molecule microarray, Alexa647 label, 635/667 nm fluorescence, artefact control for SMM control protein annotation, profiling panel (AID 1117). The following applies: alpha-BTX-A647 binding fluorescence, higher = more signal.

The structures appear in SMILES notation. Activity calls are given as the source filed them.

Drawing on PubChem BioAssay, this text covers composite z-score and z-score for eight molecules.

Chain of Fibroblast growth factor 10 (Homo sapiens) (O15520 whole entry, looked up): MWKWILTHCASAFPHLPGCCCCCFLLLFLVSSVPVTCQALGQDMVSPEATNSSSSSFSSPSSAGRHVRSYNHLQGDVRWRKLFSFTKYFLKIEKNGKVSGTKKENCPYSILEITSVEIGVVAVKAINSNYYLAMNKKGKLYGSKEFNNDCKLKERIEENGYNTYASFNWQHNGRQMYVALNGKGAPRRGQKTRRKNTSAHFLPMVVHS
Chain of Follistatin-related protein 3 (Homo sapiens) (O95633 whole entry, looked up): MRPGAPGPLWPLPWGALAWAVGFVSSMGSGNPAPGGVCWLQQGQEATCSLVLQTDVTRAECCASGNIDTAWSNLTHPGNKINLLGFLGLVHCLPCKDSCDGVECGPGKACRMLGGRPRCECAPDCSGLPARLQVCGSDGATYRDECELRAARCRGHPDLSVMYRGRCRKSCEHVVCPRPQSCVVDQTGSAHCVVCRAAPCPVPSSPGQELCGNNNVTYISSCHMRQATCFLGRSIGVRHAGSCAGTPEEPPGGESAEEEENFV
Chain of Epidermal growth factor receptor (Homo sapiens) (P00533 whole entry, looked up): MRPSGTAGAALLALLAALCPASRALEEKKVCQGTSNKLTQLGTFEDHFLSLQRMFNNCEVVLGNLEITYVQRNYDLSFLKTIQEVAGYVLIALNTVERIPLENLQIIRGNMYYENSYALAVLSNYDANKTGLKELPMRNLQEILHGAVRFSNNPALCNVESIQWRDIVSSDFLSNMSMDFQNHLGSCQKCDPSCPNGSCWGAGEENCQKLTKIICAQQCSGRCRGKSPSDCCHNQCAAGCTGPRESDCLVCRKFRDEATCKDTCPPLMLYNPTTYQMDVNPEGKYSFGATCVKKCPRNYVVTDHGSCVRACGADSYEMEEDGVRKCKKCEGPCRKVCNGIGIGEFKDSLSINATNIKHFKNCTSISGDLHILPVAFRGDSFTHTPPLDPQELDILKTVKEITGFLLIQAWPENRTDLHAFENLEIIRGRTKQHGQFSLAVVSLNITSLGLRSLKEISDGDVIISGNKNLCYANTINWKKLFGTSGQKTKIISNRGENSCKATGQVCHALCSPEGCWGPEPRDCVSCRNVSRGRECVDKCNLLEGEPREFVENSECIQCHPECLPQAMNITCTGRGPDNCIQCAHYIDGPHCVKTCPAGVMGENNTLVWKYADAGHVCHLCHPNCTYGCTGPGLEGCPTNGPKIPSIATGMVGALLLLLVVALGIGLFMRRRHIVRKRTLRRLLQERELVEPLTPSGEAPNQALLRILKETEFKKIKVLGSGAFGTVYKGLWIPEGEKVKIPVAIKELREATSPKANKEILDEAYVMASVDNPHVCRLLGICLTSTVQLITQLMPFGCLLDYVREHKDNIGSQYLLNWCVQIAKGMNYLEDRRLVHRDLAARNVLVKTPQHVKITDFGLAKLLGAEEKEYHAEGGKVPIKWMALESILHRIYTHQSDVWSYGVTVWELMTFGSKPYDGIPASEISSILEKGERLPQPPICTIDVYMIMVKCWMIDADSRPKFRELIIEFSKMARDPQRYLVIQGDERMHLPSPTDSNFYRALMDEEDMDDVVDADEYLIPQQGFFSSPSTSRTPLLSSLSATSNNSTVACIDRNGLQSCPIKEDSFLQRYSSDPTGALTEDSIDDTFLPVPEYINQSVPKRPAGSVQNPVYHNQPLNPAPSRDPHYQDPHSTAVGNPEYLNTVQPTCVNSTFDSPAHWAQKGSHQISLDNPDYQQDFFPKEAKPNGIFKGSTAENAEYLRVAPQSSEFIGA
Chain of Alpha-bungarotoxin (Bungarus multicinctus) (P60615 whole entry, looked up): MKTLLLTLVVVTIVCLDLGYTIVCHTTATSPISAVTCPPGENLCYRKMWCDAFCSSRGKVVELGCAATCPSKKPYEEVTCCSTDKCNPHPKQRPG
Chain of Torsin-1A-interacting protein 1 (Homo sapiens) (Q5JTV8 whole entry, looked up): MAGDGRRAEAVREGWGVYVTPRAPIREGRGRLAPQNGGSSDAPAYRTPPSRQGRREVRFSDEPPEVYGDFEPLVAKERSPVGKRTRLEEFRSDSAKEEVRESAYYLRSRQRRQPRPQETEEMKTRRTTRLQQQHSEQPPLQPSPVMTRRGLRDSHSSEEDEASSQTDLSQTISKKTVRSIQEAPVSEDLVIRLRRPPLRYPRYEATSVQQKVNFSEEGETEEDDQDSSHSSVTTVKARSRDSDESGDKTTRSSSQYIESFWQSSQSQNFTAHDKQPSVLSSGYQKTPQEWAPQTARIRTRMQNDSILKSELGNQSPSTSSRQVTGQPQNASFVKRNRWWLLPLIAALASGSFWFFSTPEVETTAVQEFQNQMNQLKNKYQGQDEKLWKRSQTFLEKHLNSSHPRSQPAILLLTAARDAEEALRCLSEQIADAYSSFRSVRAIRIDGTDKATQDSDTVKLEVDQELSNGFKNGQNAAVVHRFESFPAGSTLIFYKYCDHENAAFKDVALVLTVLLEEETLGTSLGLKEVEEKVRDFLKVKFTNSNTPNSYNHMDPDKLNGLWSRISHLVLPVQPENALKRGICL
Chain of Left-right determination factor 2 (Homo sapiens) (O00292 whole entry, looked up): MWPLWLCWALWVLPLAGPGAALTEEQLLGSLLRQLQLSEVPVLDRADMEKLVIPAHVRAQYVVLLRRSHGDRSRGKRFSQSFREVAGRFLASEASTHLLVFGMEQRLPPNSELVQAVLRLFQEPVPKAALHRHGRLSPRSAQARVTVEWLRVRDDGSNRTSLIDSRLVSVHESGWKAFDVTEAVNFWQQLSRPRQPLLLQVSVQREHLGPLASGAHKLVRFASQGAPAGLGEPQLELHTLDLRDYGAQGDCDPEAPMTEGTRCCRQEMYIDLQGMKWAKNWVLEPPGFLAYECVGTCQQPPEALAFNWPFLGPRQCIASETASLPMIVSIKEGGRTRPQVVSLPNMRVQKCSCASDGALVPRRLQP
Chain of Dickkopf-related protein 1 (Homo sapiens) (O94907 whole entry, looked up): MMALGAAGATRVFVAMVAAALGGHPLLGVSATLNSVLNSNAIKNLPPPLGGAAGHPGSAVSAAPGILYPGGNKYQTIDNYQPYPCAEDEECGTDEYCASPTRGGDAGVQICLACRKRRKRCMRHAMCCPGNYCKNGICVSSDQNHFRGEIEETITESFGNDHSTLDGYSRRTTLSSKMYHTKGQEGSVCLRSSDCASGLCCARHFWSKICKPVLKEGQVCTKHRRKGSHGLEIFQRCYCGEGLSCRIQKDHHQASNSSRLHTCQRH

For the molecule `COc1ccc([Si](C)(C)[C@H]2[C@H](CCO)O[C@@]3(C(=O)N(Cc4cccc(N(C=O)c5ccccc5)c4)c4ccccc43)[C@@H]2C)cc1`, the composite z-score in assay [1] was 1.14; in [2], -0.305; in assay [3], -0.777; in assay [5] it was 1.33; in assay [6] it was 1.29; in assay [7], 0.406. Also, the composite z-score came to 1.08 in [8]; 0.469 in assay [9]; 0.013 in assay [10]; 1.39 in [11]; 0.393 in [13]; 0.909 in assay [14]. Also, the composite z-score in assay [15] is -0.507; in [16], -0.0269; in assay [17], 0.0723; in [18] it was 0.0199; in [19], 0.124; in [20], 0.751. For the same molecule, the z-score in [4] was -1.53 (inactive); in [12], -4.84.
On to `O=C(O)[C@H](Cc1ccccc1)n1cc(C2(O)CCCCC2)nn1`, for which the composite z-score is -0.0685 in assay [1]; -0.201 in [2]; -0.518 in [3]; 0.193 in [5]; 0.938 in assay [6]; 0.213 in assay [7]. Besides, the composite z-score in assay [8] is 0.343; in assay [9], 0.196; in assay [10], -0.0247; in assay [11], 0.792; in [13], 0.678; in assay [14], -0.259. Also, the composite z-score in assay [15] was -0.691; in assay [16], -0.263; in [17], 0.527; in assay [18], -0.0899; in assay [19] it was 0.281; in [20], 0.0396. Further, the z-score is -0.358 (inactive) in assay [4] and -0.96 in [12].
Consider `O=C1[C@H]2C=C(I)[C@H](C[C@@H]2OCCCCCCO)[C@@]12CO2`, for which the composite z-score was 0.525 in [1]; -0.261 in [2]; 0.191 in assay [3]; 0.281 in [5]; -0.454 in assay [6]; 0.677 in [7]. Further, the composite z-score is 1.39 in [8]; 1.15 in [9]; 1.43 in assay [10]; -1.14 in assay [11]; 0.687 in assay [13]; -1.08 in assay [14]. In addition, the composite z-score was -1 in assay [15]; -0.152 in assay [16]; -0.0362 in assay [17]; -0.422 in [18]; -0.144 in assay [19]; 0.621 in assay [20]. Further, the z-score in [4] is 0.0312 (inactive); in assay [12], -2.67.
In the case of `CC(C)(C)N1CC=CC23O[C@@H]4C=CCOC(=O)[C@@H]4[C@H]2C(=O)N(CCO)[C@@H]3C1=O` (stereo not given in full), the composite z-score was 1.75 in assay [1]; -0.243 in assay [2]; 0.375 in assay [3]; -1.05 in [5]; -1.14 in assay [6]; -0.687 in assay [7]. Further, the composite z-score in assay [8] was -0.955; in assay [9], -1.44; in assay [10], -0.545; in assay [11] it was 0.0175; in assay [13], -1.37; in assay [14], -0.605. Moreover, the composite z-score in [15] was 0.546; in assay [16], -0.15; in assay [17] it was 0.0136; in assay [18] it was -0.364; in assay [19], -0.843; in assay [20], -0.7. Further, the results for the z-score in assay [4] and in [12] were -0.273 (inactive) and -0.471, respectively.
Turning to `COc1ccc(CCNC(=O)[C@@H]2c3ccccc3C(=O)N(Cc3ccccc3OC)[C@H]2c2ccc(CO)cc2)cc1`, the composite z-score in assay [1] is 1.1; in assay [2], -0.381; in assay [3] it was 0.508; in [5], 0.454; in assay [6] it was 0.931; in assay [7] it was 0.0744. Further, the composite z-score in [8] is 0.172; in assay [9], 0.0163; in assay [10], 0.414; in assay [11], 1.16; in [13], -0.321; in assay [14], 0.527. In addition, the composite z-score in [15] is -0.103; in [16], -0.0398; in assay [17] it was -0.423; in [18] it was 0.938; in assay [19], 0.966; in assay [20], 0.75. Further, the z-score in assay [4] was 0.295 (inactive); in assay [12], -1.27.
For the molecule `C=C(COC)/C(=C/C[C@@H](OC(C)=O)c1ccccc1OCCO)c1cnc2ccccc2c1`, the composite z-score in [1] was 1.24; in assay [2], -0.151; in assay [3] it was -0.112; in assay [5], 1.39; in assay [6], 0.344; in assay [7] it was 0.26. In addition, the composite z-score is 1.44 in [8]; 0.336 in [9]; 1.78 in assay [10]; 1.17 in [11]; 0.248 in assay [13]; 0.35 in assay [14]. The composite z-score in assay [15] was -0.716; in [16], -0.1; in [17] it was 0.0796; in assay [18], 0.329; in [19] it was 1.73; in assay [20] it was 1.56. Also, the z-score was 0.617 (inactive) in [4] and -1.95 in assay [12].
Take `CCCCCC1=C2CNC(CC(C)C)(C(=O)OC)C=C2C(C)C1=O` (stereo not given): the composite z-score is 0.452 in assay [1]; 0.72 in [2]; 0.952 in assay [3]; 0.071 in assay [5]; -0.361 in assay [6]; -0.73 in assay [7]. Moreover, the composite z-score in assay [8] is -0.403; in assay [9], -0.756; in [10] it was 1.23; in assay [11], 1.2; in assay [13] it was -0.869; in [14] it was 1.64. Moreover, the composite z-score in assay [15] is 1.22; in assay [16], -0.0165; in [17], 1.16; in [18], 0.154; in assay [19], 0.932; in assay [20], 0.195. In addition, the z-score in assay [4] is 5.08 (inactive); in assay [12], -0.897.
For the molecule `COC(=O)[C@@]1(Cc2ccccc2)[C@H]2c3cc(C(=O)N(C)C)n(Cc4ccc(S(C)(=O)=O)cc4)c3C[C@H]2CN1C(=O)c1ccccc1`, the composite z-score in assay [1] is 0.308; in assay [2], 1.1; in assay [3], 1.22; in [5] it was 0.648; in [6] it was 0.0903; in assay [7], -0.366. Besides, the composite z-score in assay [8] was -0.0624; in assay [9], -0.618; in assay [10], 0.749; in assay [11], -1.1; in assay [13], -0.115; in [14] it was 1.69. Also, the composite z-score turned out to be 1.11 in assay [15]; 0.0613 in [16]; 0.954 in assay [17]; 0.35 in assay [18]; 1.29 in assay [19]; 0.548 in assay [20]. For the same molecule, the results for the z-score in [4] and in assay [12] were 0.376 (inactive) and -0.912, respectively.
